The values that follow come from the supplement of paper PMC6555819.

The assay has as its system RARa:RXR (NR concentration 270 nM, RXRa partner concentration 90 nM). The assay is described as follows: PBM binding z-score (relative to random genomic background probes); higher = stronger binding; sequences stand for … in GC…GCGATTGACAGCGTAGAATGAAGG
Put shortly:
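Binding z-scores were set against random background probes. The data came from custom Agilent 4×180K protein-binding microarrays carrying double-stranded probes with 34-nt variable regions, incubated 1 h with ligand-free nuclear receptor dimers. Partner-specific antibodies detected binding, and scanned fluorescence was regression-normalized.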
CCGACTGGGGCATAAGGTTACTATAAGCCAGCCC: the PBM binding z-score was determined as 0.911.

Turning to CTCGAAAGGTCGGTTGAGGTGAGTACACGGATAA, the PBM binding z-score is 2.11.

Sequence AATACAGGGTCACTATGCCAGAGTAGGTACGAAT showed a PBM binding z-score of 3.67.

TAGCCTAGGTCAGATCGGGCCTGTATACGCTATA displayed a PBM binding z-score of 1.22.

Turning to TATACAGGGTCAAAGGCCAGGGTACGAATGTCGA, the PBM binding z-score came out at 6.05.

In turn, TCTAGTTGGTCACGGAGGTCACACTCGACGGGTA returned a PBM binding z-score of 4.2.

In turn, AGTTAAAGTTCACTAGGTAACGTAAGATTCAGCT came in with a PBM binding z-score of 2.66.

On to CCTTACGGGTCACTGACAGGTTATACCATTTGGA, for which the PBM binding z-score was determined as 4.53.

Take ACCGAAAGGTCGTGAGGTGAGTATACAGAAAGGC: the PBM binding z-score came to 4.22.

Take CGTCCAAGGTGAAGGTCAGTGAAAGAGACTCGAA: the PBM binding z-score was 2.11.

The sequence ATCTCTAGGTAGGACTCAGTTCAGTGAAGAACGC showed a PBM binding z-score of 0.353.

The sequence ACTATTAGTTGAGACGACGGCAACCGATAGGTTG showed a PBM binding z-score of -0.302.

ATCACTAGGTAAGACTCAGTTCAGTGAAGAACGC displayed a PBM binding z-score of 0.026.

The sequence TCATATAGGTAAATGCTAGGTGTAAGTCCGATCT showed a PBM binding z-score of 0.00446.

For the sequence CTCGAAAGGTCGTGCTCAGGTGGGTATACCAAAC, the PBM binding z-score was found to be 3.84.

In turn, AGAATGAGCTTATTAAGATCAGGGAATTGCGGTC returned a PBM binding z-score of -0.065.

TCTCGGAGGACACGACAGGTCAGAGCTCGACATC came in with a PBM binding z-score of 1.6.

On to TCTTGTAGATCAGGCAGGTTAAGAAAGCCTGAGT, for which the PBM binding z-score turned out to be 0.0754.

Sequence GATACAGGGTCAGCTAGAGGCCAAAGTATGGAAA showed a PBM binding z-score of 5.28.

Consider CCTATTAGTTGACCATAAGGGTAACCGAAGCTCG, for which the PBM binding z-score turned out to be 0.834.

With ATCTCTAGGTAAAGATAGTTCAGTGGATGCAAAT, the PBM binding z-score is 0.0212.

The sequence CAGCCTAGGTCAGTGCCAGTATAGGAGGAACGTT came in with a PBM binding z-score of 0.516.
